Assay outcomes as filed in PubChem.
A selection: hits, their analogues and other compounds. The true share with any hit is near 4.2%.
SMARCA2 activ – activators of SMARCA2 function. 1% of 370,000 active. MG213 cells, MMTV-luciferase reporter, dexamethasone, overnight. activation, % at 9.1 µM; in the data active = activation above about 7.8%;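 note: 0% = vehicle wells and 100% = reference activator wells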
ssDAF12 agonist – activators of S. stercoralis DAF-12 nuclear receptor; AID 652126; activation, % at 6.8 µM; 1% of 370,000 active; HEK293 ssDAF-12/GRIP1 lit1-tk-luc reporter, luminescence; % of 3 µM dafachronic acid response;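 active = activation above the mean over all tested compounds plus 3 SD, cut at about 0.9% in these data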;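 note: 0% = DMSO-only wells and 100% = 3 µM delta7-dafachronic acid wells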
hgDAF12 agonist – activates the H. glycines DAF-12 receptor ligand-binding domain; HEK293 GAL4-hgDAF12 UAS-luciferase reporter, agonist luminescence; normalized to butyrate control; activation, % at 6.8 µM; 1.8% of 370,000 active; AID 687014;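 active = activation above a cutoff set at the mean of all screened compounds plus 3 SD, cut at about 10% in these data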;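 note: 0% = DMSO wells and 100% = sodium butyrate wells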
hcDAF-12 act – activates DAF-12 receptor from parasite H. contortus. 1.4% of 370,000 active. HEK293 hcDAF-12 lit1-tk-luc reporter, luminescence; 0% DMSO, 100% Δ7-dafachronic acid. activation, % at 6.8 µM. AID 652067;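 active = activation above the mean of all tested compounds plus 3 SD, cut at about 5.5% in these data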;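 note: 100% = response to 3 µM Δ7-dafachronic acid high control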
DAX1 StAR inh – inhibitors of DAX1 repression of SF-1 activated StAR promoter. HEK293T StAR-luciferase reporter, SF-1/DAX-1 repression relief. inhibition, % at 6.8 µM. 1.1% of 370,000 active;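 active = inhibition above the mean over all tested compounds plus 3 SD, cut at about 3.6% in these data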;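 note: 0% = DAX-1 cells with DMSO and 100% = cells lacking DAX-1 with DMSO; higher inhibition means more luminescence from relief of DAX-1 repression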
DAX1 inh confirm – NR0B1 (human) inhibition, confirmation. 87% of 2,400 active. shares compounds with DAX1 StAR inh. inhibition, % at 6.8 µM. HEK293T StAR-promoter luciferase reporter, SF-1/DAX-1 repression;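 active = inhibition above the average of every tested compound plus 3 SD, cut at about 3.8% in these data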;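 note: 0% = DAX-1 cells with DMSO and 100% = no DAX-1 control cells with DMSO; active compounds raise luminescence by relieving repression of the StAR reporter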
SF1 AF2mut Luc – counter-screen for DAX1 inhibitors: nonselective inhibitors with SF-1 AF2 mutant | shares compounds with DAX1 StAR inh | inhibition, % at 6.8 µM | 78% of 2,400 active | HEK293 StAR-luciferase, luminescence | AID 652136;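 active = inhibition above the mean of all tested compounds plus 3 SD, cut at about 3% in these data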;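 note: 0% = DAX-1 transfected cells with DMSO and 100% = cells without DAX-1 with DMSO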
SMARCA2 act conf – SMARCA2 activation, confirmation screen; shares compounds with SMARCA2 activ; MG213 cells, MMTV-luciferase with dexamethasone, luminescence, overnight; MG213 cells expressing E1A, Rb sequestered; DMSO wells 0%, reference activator 100%; activation, % at 9.1 µM; 30% of 3,500 active;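 active = activation above its plate's cutoff, the mean activation of tested wells plus 3 SD, cut at about 7.9% in these data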
GAL4-VP16 Luc – GAL4-VP16 reporter activation counter-screen; 41% of 3,500 active; shares compounds with SMARCA2 activ; AID 686939; HEK293 GAL4-VP16 pG5luc reporter, luciferase luminescence; scaled: DMSO wells 0%, SAHA wells 100%; activation, % at 9.1 µM;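 active = activation above the solvent-only control well mean plus 3 SD, averaged across control plates, cut at about 5.2% in these data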
LXRb hcDAF ctr – counter-screen for hcDAF-12 agonists: agonists of human LXR-beta. shares compounds with hcDAF-12 act. HEK293 Gal4-LXR tk-luc reporter, luminescence, 24 h; normalized: DMSO 0%, positive control 100%. activation, % at 6.8 µM. 3,400 tested, under 10 active;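 active = mean percent activation of the reporter above a cutoff set as the average over tested compounds plus their standard deviation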
Target sequence (P55055 whole entry, looked up, the tested form may be a part): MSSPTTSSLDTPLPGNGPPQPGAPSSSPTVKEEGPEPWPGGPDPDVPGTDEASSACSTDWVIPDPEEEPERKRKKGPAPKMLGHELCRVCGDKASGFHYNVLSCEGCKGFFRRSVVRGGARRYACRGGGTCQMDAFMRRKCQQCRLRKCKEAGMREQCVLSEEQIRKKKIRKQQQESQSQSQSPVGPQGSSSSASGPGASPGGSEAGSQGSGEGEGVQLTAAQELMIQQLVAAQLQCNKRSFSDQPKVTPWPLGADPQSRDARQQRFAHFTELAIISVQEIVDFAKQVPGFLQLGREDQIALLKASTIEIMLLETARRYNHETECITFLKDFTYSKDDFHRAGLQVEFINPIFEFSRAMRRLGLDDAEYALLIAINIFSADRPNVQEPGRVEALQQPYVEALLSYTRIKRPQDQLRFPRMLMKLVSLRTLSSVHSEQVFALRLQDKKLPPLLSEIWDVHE
hcDAF12 ag – confirmation of H. contortus DAF-12 agonists. HEK293 hcDAF-12 lit1-tk-luc reporter, luminescence; % of Δ7-dafachronic acid response. activation, % at 6.8 µM. 61% of 3,400 active. shares compounds with hcDAF-12 act;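 active = mean activation across triplicate tests above the threshold derived from the earlier primary screen, cut at about 5.5% in these data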;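 note: 0% = DMSO only wells and 100% = 3 µM Δ7-dafachronic acid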
hgDAF12 conf – hgDAF-12 agonism, confirmation assay | shares compounds with hgDAF12 agonist | HEK293 GAL4-hgDAF12 luciferase reporter, agonist mode; percent of butyrate response | activation, % at 6.8 µM | 80% of 3,300 active | AID 743050;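 active = mean activation over triplicate wells above the hit cutoff derived from the earlier primary screen, cut at about 11% in these data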;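 note: 0% = DMSO low control and 100% = 2 mM sodium butyrate high control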
LXRb DAF12 ctr – LXR-beta agonism as DAF-12 counter-screen. shares compounds with hgDAF12 agonist. HEK293 Gal4-LXR luciferase reporter, 24 h. activation, % at 6.8 µM. 3,300 tested, under 10 active;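 active = mean activation of the triplicate above a set limit carried over from the primary screen, none filed active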
* hit, by the source's call; . = no result given.

SMILES	SMARCA2 activ	ssDAF12 agonist	hgDAF12 agonist	hcDAF-12 act	DAX1 StAR inh	DAX1 inh confirm	SF1 AF2mut Luc	LXRb hcDAF ctr	hcDAF12 ag	hgDAF12 conf	LXRb DAF12 ctr	others
Cc1ccc(-n2c(C)nc3oc4ccccc4c(=O)c3c2=O)cc1	3	1.8*	10	12*	4.5*	8.5*	6.1*	0	9.2*	.	.
c1ccc2nc3c(ccc4ccccc43)cc2c1	15*	0.9*	21*	12*	4.5*	12*	10*	1	11*	16*	1	SMARCA2 act conf=5;GAL4-VP16 Luc=7.7*
FC(F)(F)c1ccccc1N/N=C/c1cccnc1	-1	-1	3	-1	1	.	.	.	.	.	.
Cn1ccsc1=NC(=O)c1ccc(Cl)cc1	5	1.1*	14*	9.4*	4.6*	8.9*	7.7*	1	7.9*	12*	0
COc1ccc(-c2csc(N3C(=O)CNC3=S)n2)cc1	4	1.1*	17*	8.2*	5.5*	14*	6.6*	2	8.8*	16*	1
S=C(Nc1ccc(Br)cc1)OC1CCC12CCC(c1ccccc1)CC2 (stereo unspecified)	-1	0	0	1	0	.	.	.	.	.	.
Cc1nnc(SCC(=O)Nc2nsc(-c3ccc(C(C)(C)C)cc3)n2)s1	1	1	27*	7.3*	7.3*	11*	6.0*	1	6.9*	19*	1
COC(=O)c1ccc(Cn2ccc3ccc(-c4ccc5ccn(Cc6ccccc6)c5c4)cc32)cc1	-2	-1	0	1	-1	.	.	.	.	.	.
COc1ccc(NC(=O)NCCCN2CCCC2=O)cc1	-1	0	4	0	2	.	.	.	.	.	.
CCOc1ccc(-c2nnc(NC(=O)Cc3ccc(OC)cc3)o2)cc1	-1	-1	3	1	0	.	.	.	.	.	.
CCc1ccc(N2CC(C(=O)Nc3ccc(S(=O)(=O)Nc4ncccn4)cc3)CC2=O)cc1 (stereo unspecified)	2	-1	0	-2	0	.	.	.	.	.	.
O=C(N/N=C/c1ccccc1[N+](=O)[O-])c1ccc2c(c1)OCCO2	5	1	24*	6.2*	5.6*	11*	4.8*	.	.	15*	1
COc1ccc(OCC(=O)Nc2cccc(-c3nc4ccccc4[nH]3)c2)cc1	1	-2	5	-1	-2	.	.	.	.	.	.
Fc1ccc(N2C(=S)SC(=Nc3ccccc3)C2=Nc2ccccc2)cc1	1	-1	7	4	1	.	.	.	.	.	.
Cc1cccc(/C=N/Nc2ccc3ccccc3n2)c1	-5	-2	-2	3	1	.	.	.	.	.	.
COc1ccccc1Cc1c(-c2ccc(C)cc2)nc2ccc(C)cn12	7	0	14*	1	4.9*	7.0*	5.1*	.	.	10	0
COP(=O)(CC(=O)C(Cc1ccccc1)NC(=O)OC(C)(C)C)OC (stereo unspecified)	-3	-1	3	0	0	.	.	.	.	.	.
COc1ccccc1Cc1c(-c2ccccc2)nc2ccc(C)cn12	2	0	17*	4	5.2*	1	4.3*	.	.	8	0
O=C(OCc1nc2ccccc2s1)c1cccs1	6	1.8*	17*	10*	5.6*	15*	6.3*	1	13*	11*	0
COC(=O)c1ccc2nc(-c3ccc4c(c3)OCO4)cn2c1	5	1.7*	17*	7.1*	10*	8.9*	0	1	6.4*	.	.
COc1ccc2cc3cc(C(=O)N4CCCC(C)C4)oc3nc2c1 (stereo unspecified)	8.8*	0	14*	4	7.4*	12*	8.9*	.	.	16*	1	SMARCA2 act conf=3;GAL4-VP16 Luc=9.2*
Oc1ccc(N=Nc2n[nH]c(-c3ccccc3)n2)cc1	1	1	15*	5	7.1*	15*	9.2*	.	.	17*	1
COc1ccc(C(=O)COC(=O)CNC(=O)c2cc(OC)cc(OC)c2)cc1	2	-1	-3	-2	0	.	.	.	.	.	.
c1ccc(-n2c(SCc3cccc4ccccc34)nnc2-c2ccncc2)cc1	-4	-2	-1	-4	-2	.	.	.	.	.	.
COc1ccc(C(=O)CSc2nnc(-c3cccnc3)n2-c2ccccc2)cc1	-2	-2	4	1	-1	.	.	.	.	.	.
SMILES	SMARCA2 activ	ssDAF12 agonist	hgDAF12 agonist	hcDAF-12 act	DAX1 StAR inh	DAX1 inh confirm	SF1 AF2mut Luc	LXRb hcDAF ctr	hcDAF12 ag	hgDAF12 conf	LXRb DAF12 ctr	others
COc1ccc(Cc2nc3ccccc3n2C)cc1	-4	-1	2	1	0	.	.	.	.	.	.
c1ccc(CSc2ncnc3c2ncn3C2CCCCO2)cc1 (stereo unspecified)	3	0	14*	2	5.1*	6.3*	3.5*	.	.	12*	0
COc1ccc2nc(Nc3ccccc3)sc2c1	5	0	26*	5	7.3*	12*	9.5*	.	.	14*	1
O=C(O)c1ccc(N/N=C/C(Br)=C/c2ccccc2)cc1	0	1	22*	8.1*	5.2*	13*	4.2*	2	13*	.	.
Nc1ccc(C2(c3ccc(N)cc3)C(=O)Nc3ccccc32)cc1	-2	-1	-3	0	0	.	.	.	.	.	.
COc1ccc(N2CC(C(=O)Nc3ccc(S(=O)(=O)Nc4nccs4)cc3)CC2=O)cc1 (stereo unspecified)	-1	-1	0	0	1	.	.	.	.	.	.
O=C1C(=Cc2ccc(F)cc2)CCc2ccccc21	3	1	22*	7.9*	9.5*	7.4*	3.3*	2	5	17*	1
